Here are results for 28 molecules from PubChem BioAssay AID2322 (Broad Institute, 2010).

The structures appear in SMILES notation. Out of some 27,000 compounds screened, about 120 (0.44%) were called active. Rule as the data show it: active = inhibition above about 20%; inconclusive = no clear call, values can overlap the other calls; inactive = below that. This excerpt belongs to a sample that is enriched for actives.

The target in the assay is Serine/threonine-protein kinase 33 (Homo sapiens) (UniProt Q9BYT3). Description: STK33 kinase inhibitors, primary screen, biochemical, luminescence, ADP-Glo, MBP substrate (AID 2322). The note with it: at 12.5 µM, active compounds read high. A general note: ADP-Glo first removes unused ATP, then detects ADP through luciferase.
Sequence of Serine/threonine-protein kinase 33 (Homo sapiens) (Q9BYT3 whole entry, looked up): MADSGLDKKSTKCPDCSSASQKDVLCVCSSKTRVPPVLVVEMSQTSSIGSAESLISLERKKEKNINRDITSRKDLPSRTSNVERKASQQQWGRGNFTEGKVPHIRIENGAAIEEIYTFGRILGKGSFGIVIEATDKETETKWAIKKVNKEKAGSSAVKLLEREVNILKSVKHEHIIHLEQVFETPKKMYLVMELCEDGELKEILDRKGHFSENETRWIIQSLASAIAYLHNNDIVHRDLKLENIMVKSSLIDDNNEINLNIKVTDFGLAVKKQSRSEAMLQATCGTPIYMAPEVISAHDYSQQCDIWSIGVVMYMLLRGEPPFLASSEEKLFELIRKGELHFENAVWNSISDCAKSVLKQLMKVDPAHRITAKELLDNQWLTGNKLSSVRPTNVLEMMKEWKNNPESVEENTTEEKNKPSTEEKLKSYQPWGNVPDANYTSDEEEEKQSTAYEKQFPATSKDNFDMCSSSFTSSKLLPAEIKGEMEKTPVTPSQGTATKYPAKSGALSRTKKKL
The inhibition is the drop in the measured response relative to a control, in per cent. Take `Cc1ccc(S(=O)(=O)N(C)C[C@@H]2Oc3ccc(NC(=O)Nc4ccc(F)cc4)cc3C(=O)N([C@H](C)CO)C[C@@H]2C)cc1`: the inhibition is -2.65% (inactive). As for `COc1ccc(OC)c(NC(=O)Cn2cc(C(=O)C3CC3)c3ccccc32)c1`, the figure is -2.72% (inactive); as for `CCOC(=O)c1c(NC(=O)Cn2nc([N+](=O)[O-])c(Br)c2C)sc2c1CCCC2`, 2.08% (inactive); as for `COc1ccc(S(=O)(=O)Nc2ccc3c(c2)C(=O)N([C@H](C)CO)C[C@H](C)[C@@H](CN(C)Cc2ccc(-c4ccccc4)cc2)O3)cc1`, 2.44% (inactive). For `CS(=O)(=O)CCC(C(=O)N1CCOCC1)N1C(=O)c2ccc(Br)cc2C1=O` (stereo not drawn), the inhibition is -0.215% (inactive). Regarding `C[C@H]1CN([C@@H](C)CO)C(=O)c2cc(NC(=O)Cn3cnnn3)ccc2O[C@H]1CN(C)S(C)(=O)=O`, the inhibition was -0.963% (inactive). To `Cc1ccc(-n2c(SCC(=O)Nc3ccc(F)c(F)c3)nnc2-c2cnccn2)cc1` belongs -2.72% (inactive); to `COc1c(O)cc2oc(-c3ccc(O)c(O)c3)cc(=O)c2c1O`, 39.8% (active). As for `C[C@H](CO)N1C[C@H](C)[C@H](CN(C)S(=O)(=O)c2ccc(Cl)cc2)Oc2ccc(NC(=O)C3CCCCC3)cc2C1=O`, the figure is 5.34% (inactive); as for `Cc1ccc(NC(=O)CSc2ncnc3sc(C)c(C)c23)cc1`, 5.19% (inactive); as for `O=C(CN1CCCC1)Nc1sc2c(c1C(=O)Nc1ccccc1)CCCC2`, -1.02% (inactive).

Consider `O=C(CSc1nnc(-c2ccccc2Cl)n1-c1ccccc1)Nc1ccc([N+](=O)[O-])cc1`, for which the inhibition was 1.7% (inactive).

As to `COc1ccc([Si](C)(C)[C@@H]2[C@@H](CCO)O[C@]3(C(=O)N(Cc4cccc(N5CCCCC5=O)c4)c4ccccc43)[C@H]2C)cc1`, the inhibition is 2.11% (inactive). With `C[C@H](CO)N1C[C@H](C)[C@H](CN(C)S(=O)(=O)c2ccccc2)Oc2ccc(NC(=O)Cn3cnnn3)cc2C1=O`, the inhibition was 1.24% (inactive). On to `Cc1cc(C)cc(NC(=O)CSc2nnc(-c3ccncc3)n2-c2ccccc2)c1`, for which the inhibition was -3.15% (inactive). As for `O=C(CSc1nnc(-c2ccncc2)n1-c1ccccc1)Nc1ccc(OC(F)(F)F)cc1`, the figure is 1.66% (inactive); as for `CS(=O)(=O)N(CC(=O)Nc1ccc2ccccc2c1)c1cc(Cl)c(Cl)cc1Cl`, 0.303% (inactive).

For `COc1cccc(NC(=O)CCC(=O)O)c1`, the inhibition was -2.64% (inactive). As for `CC(C)(C)c1ccc(OCC(=O)NCc2ccccn2)c(Br)c1`, the figure is -6.11% (inactive). To `CN1C(=O)C(O)(CC(=O)c2ccco2)c2cc([N+](=O)[O-])ccc21` (stereo not drawn) belongs 1.09% (inactive); to `Cc1ccc(S(=O)(=O)N(C)CC(=O)Nc2cccc(F)c2)cc1`, -1.04% (inactive). On to `COC(=O)c1ccc(NC(=O)CSc2nc(-c3ccccc3)cc(=O)[nH]2)cc1`, for which the inhibition was 4.41% (inactive).

As to `COC(=O)Nc1ccc(S(=O)(=O)N2CCCC(C(=O)Nc3ccc(N(C)C)cc3)C2)cc1` (stereo not drawn), the inhibition is -2.4% (inactive).

As for `COc1ccc(N(CC(=O)Nc2cc(C)ccc2OC)S(C)(=O)=O)cc1Cl`, the inhibition was -2.26% (inactive). With `CC1(C)CC[C@]2(C(=O)O)CC[C@]3(C)C(=CCC4[C@@]5(C)CC[C@H](OC6O[C@H](CO)[C@@H](O)[C@H](O[C@@H]7O[C@H](CO)[C@@H](O)[C@H](O)[C@H]7O)[C@H]6O)C(C)(C)C5CC[C@]43C)[C@@H]2C1` (stereo partly drawn), the inhibition was -3.3% (inactive). To `Cc1cc(Cl)ccc1NC(=O)CN(c1ccc(Cl)c(Cl)c1)S(C)(=O)=O` belongs -1.61% (inactive); to `Cc1ccc(NC(=O)CSc2nc3ccccc3s2)cc1[N+](=O)[O-]`, 1.36% (inactive).

For the molecule `C=CCN1C(=O)[C@]2(O[C@H](CCn3cc(CCO)nn3)[C@@H]([Si](C)(C)c3ccc(OC)cc3)[C@@H]2C)c2cc(N3CCOC3=O)ccc21`, the inhibition was -0.0517% (inactive).
